These results are taken from ChEMBL document CHEMBL4513216, “Probing the Open Global Health Chemical Diversity Library for Multistage-Active Starting Points for Next-Generation Antimalarials” (ACS Infect Dis, 2020).

Each structure is given as a SMILES string. Among all 65,000 compounds or so, about 2,100 (3.2%) showed an effect of 50% or more. The median lay at about -52%. Many of the other results were omitted from the sample, so strong results are more common in it than they were.

This test deals with Plasmodium falciparum. Put plainly: Screen against P. falciparum Asexual Blood Stage (ABS), at 5uM. The class given is functional, Dd2. The following applies: tested at 5 uM.
For the compound `Cn1cc(C2=CCN(CCCC(=O)Nc3ccc(C#N)cc3)CC2)cn1`, the INHIBITION is -69.1%. For the compound `COCCCN1CCCCC12CC(=O)N(Cc1ccccn1)C2` (stereo not given), the INHIBITION is -98.8%.

In the case of `CC(C)n1ncc2c1NC(=O)CC21C(=O)Nc2c(Cl)ccc(Cl)c21` (stereo not given), the INHIBITION is given as 83.5%. For `CCC(O)CN1CCN(C(=O)Cc2c(C)nc(C)[nH]c2=O)CC1` (stereo not given), the INHIBITION is given as -143%. The value for `COCCNC(=O)[C@@]12CCO[C@@H]1CCN(Cc1cc(C)on1)C2` was -32%. The value for `COCC(=O)NC[C@H]1C[C@@H]2CCN1C[C@@H]2c1cc(-c2cccs2)nn1C` was -43.2%.

For the compound `O=C1CO[C@@H]2CN(Cc3ccsc3)C[C@H]2N1Cc1ccncc1`, the INHIBITION is -56.6%. For the compound `CC[C@@H]1N(Cc2ccccn2)CCC[C@]12CCC(=O)N2CCOC`, the INHIBITION is recorded as -116%. For `CN(C)C(=O)[C@H]1C[C@H]2OCC[C@H]2N(Cc2ccccn2)C1` the value was -13.3%.

On to `Cc1nc(CN2CCCCC2Cn2cccn2)nc2ccccc12` (stereo not given), for which the INHIBITION came out at 70.4%. For `O=C1CSC(c2cccnc2)c2c(n(C3CCOCC3)[nH]c2=O)N1` (stereo not given) the value was -140%; for `CN(Cc1ccccc1-n1cccn1)C[C@@H]1CCCN2CCCC[C@H]12`, 76%.

Turning to `COCC1CC2(CCNCC2)CN1c1ncccn1` (stereo not given), the INHIBITION is given as -33.8%.

Turning to `CN1CCc2nc3c(c(N)c2C1)CCCN3C`, the INHIBITION was -7.55%. Turning to `c1cncc(COC[C@@H]2CCC[C@@]23CNCCO3)c1`, the INHIBITION is 23.4%. For the compound `Cc1nc(CC(=O)N2CCN(CCOc3ccccc3)CC2)cs1`, the INHIBITION worked out at -22.5%. The value for `Cc1noc(C)c1CN1C[C@@H]2CN(C(=O)c3cscn3)C[C@@H]2C1` was -82.3%. For `Cc1cnn(CCNCc2csc(-c3ccsc3)n2)c1` the value was 72.3%.

For the compound `Cc1cnn(CC2CCCN2Cc2nc(C)c3ccccc3n2)c1` (stereo not given), the INHIBITION is given as 78%. As to `O[C@@]1(CNCCCOc2cccnc2)CCCN2CCCC[C@@H]21`, the INHIBITION is recorded as -36.8%. For `Cc1nccn1CCCN1CCCC(c2ccccc2)C1` (stereo not given) the value was 77.8%. Regarding `COc1ccc(Cl)cc1CC(=O)N1CCN(CC(C)O)CC1` (stereo not given), the INHIBITION is given as -132%.

On to `COc1ccc(C(=O)C2CCCN(Cc3cc(C)n[nH]3)C2)c(OC)c1` (stereo not given), for which the INHIBITION is -4.88%. For `Cc1noc(C)c1CN1C[C@@H]2CC(F)(F)C[C@@H]2C1`, the INHIBITION is -59.4%. For `COCCNc1nc2c(c(NCc3cnc(C)c(C)c3)n1)CCNCC2` the value was -67.4%; for `Cc1cccnc1CC(C)N(C)Cc1cccs1` (stereo not given), 81.7%; for `Cc1nn(C)c2ncc(S(=O)(=O)N3CCCN4CCCC4C3)cc12` (stereo not given), -18.1%.

Consider `CN1C(Cn2cccn2)C[C@@H]2CN(Cc3cccnc3)CC[C@@H]21` (stereo not given in full), for which the INHIBITION is listed as 11.2%. For `CCC(C)N1CCc2nc(N3CCCC3)nc(NC(C)C)c2C1` (stereo not given) the value was 78%; for `CCN1CC(c2ccccc2)CC2(CCN(Cc3ncc[nH]3)CC2)C1` (stereo not given), 88.1%. The value for `CN(C)C(=O)CN1CCN(C(=O)Cc2csc(-c3ncccn3)n2)CC1` was 6.7%; that for `Cc1ccc(-c2noc(CC[C@@H]3CCCN4CCCC[C@H]34)n2)nn1` was -74.3%; that for `Cc1cc(N2CCCC(O)(CN(C)C)C2)c2cc3c(cc2n1)OCO3` (stereo not given) was 80.2%.

Take `Cc1cc(CN2CC[C@H]3C(=O)N(c4ccsc4)CCO[C@H]3C2)no1`: the INHIBITION is -34.2%. The value for `Cc1cc(CNC(=O)CCc2ccc(S(N)(=O)=O)cc2)no1` was -28.2%.
